Data from PubChem BioAssay (NCATS).
Results filed as inconclusive are left out. Entries that show only a call come without a potency. A number with no mark means an inactive call. Active and inactive are the calls of the source. Calls follow the shape of the dose curve; as a rule, active = well fitted inhibition curve with a large enough effect; inconclusive = small, poorly fitted or top-dose-only effect; inactive = flat fitted curve, though single readings scatter.

assay: P-glycoprotein substrates identified in KB-8-5-11 adenocarcinoma cell line, qHTS therapeutic library screen (AID 1346987); details: KB-8-5-11 (P-gp overexpressing) viability, CellTiter-Glo, 72 h; series mostly up to 44.5 µM; also: nearly all actives have a fitted effect of over 65% in size
In short: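 KB-8-5-11, a colchicine-selected P-gp-overexpressing KB-3-1 subline, was grown without colchicine for the assay. Cells were seeded at 500 cells/well, dosed in concentration-response and incubated 72 h at 37 degree C, 5% CO2. Viability was read by CellTiter-Glo luminescence.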

SMILES	Potency	activity change, negative = cytotoxicity	outcome
C=C1C(O)C(O)C2(CC3C(C)=CCC4C(C)(C(=O)O)CCCC34C)OC2C1O (centres undefined)	inactive	–	–
CC(=O)O[C@@H]1C[C@@H](C)[C@](O)(CCC2=CC(=O)OC2)[C@@]2(C)CCCC(C)(C)C12 (some centres undefined)	inactive	–	–
CN1CCCC1Cc1c[nH]c2ccc(CCS(=O)(=O)c3ccccc3)cc12 (centres undefined)	inactive	–	–
C=C(C)[C@@H]1CC[C@]2(C(=O)O)CC[C@]3(C)[C@H](CCC4[C@@]5(C)CCC(=O)C(C)(C)C5C(O)C[C@]43C)C12 (some centres undefined)	inactive	–	–
O=C(OC[C@H]1O[C@H](O[C@H]2CO[C@H](CO)[C@@H](O)[C@@H]2O)[C@H](O)[C@@H](O)[C@H]1O)c1ccccc1	inactive	–	–
COc1ccc(C2COc3cc(O)ccc3C2)c(O)c1OC (centres undefined)	inactive	–	–
CC/C=C\C(O)C(O)C1=C(C)C(=O)C2(O1)C(=O)NC(OC)(C(=O)c1ccccc1)C2O (centres undefined)	inactive	–	–
O=C(O)[C@H]1Cc2ccccc2CN1	–	6.15% [at 5.11 µM]	–
CC(=O)/C=C/[C@H]1[C@](C)(O)[C@@H](O)[C@H](O)C2C(C)(C)CCC[C@@]21C (some centres undefined)	inactive	–	–
CC(=O)c1c(C)cccc1O[C@@H]1O[C@H](CO)[C@@H](O)[C@H](O)[C@H]1O	inactive	–	–
CCCC(C(=O)O)c1c(C)nc2ccc(Cl)cc2c1-c1ccccc1 (centres undefined)	inactive	–	–
C[C@H]1CC[C@H]2[C@@H](C=C[C@@](C)(O)[C@]2(C)C(=O)CCO)C1	inactive	–	–
C/C=C/C=C/C(=O)OC1CC/C=C/C(O)C(O)C(CCC)OC1=O (centres undefined)	inactive	–	–
CC(=O)c1[nH]cc(CCC(=O)O)c1CC(=O)O	inactive	–	–
C=C1C(=O)O[C@@H]2C[C@]3(C)[C@@H](CCC(C)=O)[C@@H]3C[C@H]12	inactive	–	–
CC(C)=CCC[C@](C)(O[C@@H]1O[C@H](CO[C@@H]2OC[C@H](O)[C@H](O)[C@H]2O)[C@@H](O)[C@H](O)[C@H]1O)[C@H]1CC[C@]2(C)[C@@H]1[C@H](O)C[C@@H]1[C@@]3(C)CC[C@H](O[C@@H]4O[C@H](CO)[C@@H](O)[C@H](O)[C@H]4O[C@@H]4O[C@H](CO)[C@@H](O)[C@H](O)[C@H]4O)C(C)(C)[C@@H]3CC[C@]12C	inactive	–	–
C=C1CC[C@@H]2[C@@](C)(CO[C@@H]3O[C@H](CO)[C@@H](O)[C@H](O)[C@H]3O)[C@H](O)CC[C@@]2(C)[C@@H]1CC/C(C)=C/CO[C@@H]1O[C@H](CO)[C@@H](O)[C@H](O)[C@H]1O	inactive	–	–
CC(=O)OC/C(=C/C(=O)O)CC[C@@H]1C(C)=CC(=O)[C@@H]2C(C)(C)CCC[C@@]12C	inactive	–	–
Cc1cc(Cn2cnc3c2CC(C(=O)O)N(C(=O)C(c2ccccc2)c2ccccc2)C3)ccc1N(C)C (centres undefined)	inactive	–	–
C[C@H]1[C@H](C)C[C@@H](C(=O)O)C2CC[C@]3(C)C(=CC[C@@H]4[C@@]5(C)CC[C@H](O)C(C)(C)[C@@H]5CC[C@]43C)[C@@H]21 (some centres undefined)	inactive	–	–
C=C1CC[C@]2(C(=O)O[C@@H]3O[C@H](CO)[C@@H](O)[C@H](O)[C@H]3O)CC[C@]3(C)C(=CCC4[C@@]5(C)C[C@H](O)[C@@H](O[C@@H]6O[C@H](C(=O)O)[C@@H](O)[C@H](O)[C@H]6O)[C@](C)(C=O)C5CC[C@]43C)C2C1 (some centres undefined)	–	–	inactive [at 9.29 µM]
C=C(C(=O)O)[C@H]1C[C@]2(C)C(=O)CC[C@]23O[C@H]1C[C@@H]3C	inactive	–	–
O=C(O)Cc1cn([C@@H]2O[C@H](CO)[C@@H](O)[C@H](O)[C@H]2O[C@@H]2O[C@H](CO)[C@@H](O)[C@H](O)[C@H]2O)c2ccccc12	inactive	–	–
CC(C)c1ccc2c(c1)C(=O)CC1C(C)(C(=O)O)CCCC21C (centres undefined)	inactive	–	–
COc1ccc2[nH]c(S(=O)Cc3ncc(C)c(OC)c3C)nc2c1 (centres undefined)	inactive	–	–
CCC[C@H](N[C@@H](C)C(=O)N1[C@H](C(=O)O)C[C@@H]2CCCC[C@@H]21)C(=O)O	inactive	–	–
CC1(C)CC[C@]2(C(=O)O)CC[C@]3(C)C(=CCC4[C@@]5(C)CC[C@H](O[C@@H]6O[C@H](C(=O)O)[C@@H](O)[C@H](O)[C@H]6O)C(C)(C)C5CC[C@]43C)C2C1 (some centres undefined)	inactive	–	–
O=C(O)Cc1cn([C@@H]2OC[C@@H](O[C@@H]3O[C@H](CO)[C@@H](O)[C@H](O)[C@H]3O)[C@H](O)[C@H]2O[C@@H]2O[C@H](CO)[C@@H](O)[C@H](O)[C@H]2O)c2ccccc12	inactive	–	–
COc1ccc(C2(O)c3ccccc3NC(=O)C2OC)cc1 (centres undefined)	inactive	–	–
